Calls of active or inactive are those of the source.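 Rule for the calls, unless noted: active = visually confirmed hit in the image check and inhibition above 20%; inconclusive = visually confirmed hit but inhibition not above 20%; inactive = no visual hit in the image check.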 Where a SMILES comes first, the peptide text is derived from it. [ ]: non-standard residue; d: D form. The star is where a group is joined. ξ: configuration not given here. Cbz = O=C(OCc1ccccc1)*; ξK = NCCCCC(N)C(=O)O
Experiments:
[1] = inhibitors of TNFa-induced NFkB p65 translocation, primary screen, imaging, HUVEC, MLSMR starter and 10KST1 sets (AID 438;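 active = inhibition above 20% together with a positive visual image hit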;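 note: compound added about 3h40 before a 20 min TNFalpha stimulation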;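 for inhibition: signal is the nuclear over cytoplasmic p65 intensity ratio per well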); details: HUVEC TNFa-induced p65 nuclear translocation; cell count: measured here: nuclei count (cytotoxicity indicator), at 2.08 µM; inhibition: at 2 µM, stronger effect = higher value, 0% TNFa-plus-vehicle, 100% no-TNFa wells
[2] = inhibitors of mutant huntingtin aggregation, primary screen, imaging, exon1htt(103Q)mCFP cells, high-content imaging (AID 483;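 active = visual image review flags a hit and inhibition of aggregation exceeds 20%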;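 note: compound exposure lasted 3 days before fixation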;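 for nuclei count: percent of the per-plate median nuclei count of sample wells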); details: exon1htt(103Q)mCFP cell line, aggregate imaging, at 2 µM; inhibition of aggregation: stronger effect = higher value; nuclei count: measured here: cell count, toxicity
[3] = inhibitors of E-selectin induction by TNFa, primary screen, imaging, HUVEC, immunofluorescence, MLSMR starter and 10KST1 sets (AID 487); details: HUVEC TNFalpha-induced E-selectin immunofluorescence imaging, at 2 µM; inhibition: stronger effect = higher value; nuclei count: measured here: cell number, toxicity;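 for inhibition: signal is fraction of cell area covered by stained E-selectin grains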;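 for nuclei count: 100% = median nuclei count of all wells on the same plate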
[4] = molecular target: Voltage-gated potassium channel subunit beta-2 (Rattus norvegicus) (UniProt P62483); test: KvBeta enzyme negative modulators, primary screen, biochemical, NADPH fluorescence (AID 622;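 active = fluorescence slope higher than the sample average by over 3 SD, cut at about -0.22 in these data, passing the limit was not always enough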;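 note: slope of raw intensity against log time taken from 70 to 1610 s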); details: recombinant KvBeta, 4-cyanobenzaldehyde reduction, at 10 µM, stronger effect = higher value
[5] = molecular target: Voltage-gated potassium channel subunit beta-2 (Rattus norvegicus) (UniProt P62483); test: KvBeta positive modulators, primary screen, biochemical, NADPH fluorescence (AID 623;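 active = NADPH fluorescence slope more negative than the mean of all samples by about 3 SD, 99.7% confidence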;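 note: fluorescence intensity change per second fitted from 20 to 320 s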); details: Recombinant KvBeta, NADPH fluorescence decrease slope, 10 min; at 10 µM; stronger effect = lower value
[6] = molecular target: Alpha-2C adrenergic receptor (Homo sapiens) (UniProt P18825); test: modulators of alpha2C/GIRK thallium flux, primary screen, cell-based, HEK293 alpha2C/GIRK1/2 (AID 624;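 active = fluorescence slope after compound addition differing from the mean of all screened samples at 99.7% confidence, in either direction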;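 note: slope of fluorescence ratio to pre-addition baseline per second over 15 to 24 s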); details: thallium flux BTC fluorescence, at 10 µM, actives lie on both sides
[7] = inhibitors of Sendai virus-induced IRF3 signaling, primary screen, TLR/RLR signaling modifier project, cell-based, Sendai virus stimulus, luciferase, 10K MLSCN set (AID 602276;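 active = inhibition at or above 50% at 10 µM; inactive = inhibition below 50%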;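 note: firefly luciferase from ISG56 promoter only with Renilla not read in this screen; 0% = Sendai virus plus DMSO and 100% = medium plus DMSO without virus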); details: HEK293 RL24 IRF3 luciferase reporter, at 10 µM, stronger effect = higher value
[8] = inhibitors of poly I:C-induced TLR3 signaling, primary screen, cell-based, poly I:C stimulus, luciferase, 10K MLSCN set (AID 602277;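 active = inhibition of the reporter signal at or above 50%; inactive = inhibition below 50%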); details: HEK293-TLR3 RL24 IRF3 luciferase reporter, at 10 µM, stronger effect = higher value

Voltage-gated potassium channel subunit beta-2 (Rattus norvegicus), sequence (P62483 whole entry, looked up): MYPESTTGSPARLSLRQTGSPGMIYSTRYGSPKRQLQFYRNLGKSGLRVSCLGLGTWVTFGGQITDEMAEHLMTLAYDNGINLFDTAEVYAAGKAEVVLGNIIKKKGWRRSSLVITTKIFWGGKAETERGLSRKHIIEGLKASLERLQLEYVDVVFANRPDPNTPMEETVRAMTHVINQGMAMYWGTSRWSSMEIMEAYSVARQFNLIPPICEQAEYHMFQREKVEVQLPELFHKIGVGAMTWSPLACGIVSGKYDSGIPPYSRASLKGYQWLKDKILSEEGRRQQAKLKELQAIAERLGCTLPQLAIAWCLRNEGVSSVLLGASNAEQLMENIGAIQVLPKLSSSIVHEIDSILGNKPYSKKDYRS
Alpha-2C adrenergic receptor (Homo sapiens), sequence (P18825 whole entry, looked up): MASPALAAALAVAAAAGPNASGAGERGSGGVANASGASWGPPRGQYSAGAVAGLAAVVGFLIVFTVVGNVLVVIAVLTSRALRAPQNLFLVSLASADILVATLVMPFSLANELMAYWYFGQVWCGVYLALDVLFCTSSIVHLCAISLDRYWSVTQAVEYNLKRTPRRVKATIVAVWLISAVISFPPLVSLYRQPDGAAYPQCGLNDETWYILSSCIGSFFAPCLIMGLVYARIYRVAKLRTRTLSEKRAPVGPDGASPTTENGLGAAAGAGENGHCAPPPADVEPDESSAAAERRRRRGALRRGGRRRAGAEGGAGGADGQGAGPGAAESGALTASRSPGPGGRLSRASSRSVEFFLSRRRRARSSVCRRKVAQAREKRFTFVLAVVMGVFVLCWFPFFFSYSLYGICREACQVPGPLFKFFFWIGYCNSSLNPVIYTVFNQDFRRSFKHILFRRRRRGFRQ

SMILES	cell count [1]	inhibition [1]	inhibition of aggregation [2]	nuclei count [2] [%]	inhibition [3]	nuclei count [3] [%]	fluorescence slope [4]	NADPH fluorescence slope [5]	slope [6]	inhibition [7]	inhibition [8]
Cc1nn(-c2ccccc2)c2sc(C(=O)N3CCOCC3)cc12	536	-4.4% (inactive)	-1.9% (inactive)	115	-11.9% (inactive)	118	-0.398 (inactive)	1.4e-05 (inactive)	0.00676 (inactive)	-21.4% (inactive)	-21.6% (inactive)
Cc1cccc(NC(=O)C2CCCN2C(=O)OCC(C)C)c1C (centres undefined)	728	-6.9% (inactive)	-27.8% (inactive)	109	-120% (inactive)	119	-0.322 (inactive)	-6.4e-05 (inactive)	0.00484 (inactive)	5.88% (inactive)	14.1% (inactive)
O=C(Nc1cnccn1)c1cccs1	655	-17.2% (inactive)	-13.1% (inactive)	122	-34.1% (inactive)	110	-0.517 (inactive)	-2.8e-05 (inactive)	0.00591 (inactive)	10.2% (inactive)	12.3% (inactive)
C=CCn1c(-c2ccccc2)c[nH]c1=S	544	-9.5% (inactive)	-9.3% (inactive)	112	8.5% (inactive)	101	-0.61 (inactive)	-4.2e-05 (inactive)	0.00665 (inactive)	-33.4% (inactive)	-112% (inactive)
CCNc1nc(N2CCOCC2)nc(N(c2ccccc2)c2ccccc2)n1	324	8.2% (inactive)	-29.1% (inactive)	93.3	-3.9% (inactive)	101	-0.388 (inactive)	-5.9e-05 (inactive)	0.00355 (inactive)	9.87% (inactive)	28.5% (inactive)
CCc1nc(N)c(C#N)c(-c2ccncc2)c1C	598	6.3% (inactive)	-19.7% (inactive)	100	-24.5% (inactive)	106	-0.605 (inactive)	-3.1e-05 (inactive)	0.00327 (inactive)	9.38% (inactive)	19.4% (inactive)
c1ccc(CN2C3=NCCCN3c3ccccc32)cc1	361	-4.7% (inactive)	-10.1% (inactive)	97.9	-3.7% (inactive)	117	-0.601 (inactive)	-1.3e-05 (inactive)	0.00493 (inactive)	11.4% (inactive)	22.1% (inactive)
CCOC(=O)c1ccccc1NC(=O)c1cccnc1	381	5.5% (inactive)	-28.4% (inactive)	117	-167% (inactive)	135	-0.504 (inactive)	2.4e-05 (inactive)	0.00744 (inactive)	-0.374% (inactive)	10.8% (inactive)
COC(=O)C(CCCCNC(=O)OCc1ccccc1)NC(=O)CN (centres undefined) (H-Gly-[ξK](Cbz)-OMe)	529	-6.5% (inactive)	11.4% (inactive)	104	-14% (inactive)	71.3	-0.623 (inactive)	-2.9e-05 (inactive)	0.00756 (inactive)	4.8% (inactive)	6.56% (inactive)
O=S(=O)(NC1CCCC1)c1ccc(S(=O)(=O)N2CCc3ccccc32)cc1	395	0% (inactive)	8.6% (inactive)	102	-13.9% (inactive)	97.5	-0.589 (inactive)	-1.9e-05 (inactive)	0.00513 (inactive)	5.42% (inactive)	-11.7% (inactive)
CCOC(=O)N1CCC(NC(=O)c2cnn3ccccc23)CC1	761	7.4% (inactive)	-3.3% (inactive)	88.5	-67% (inactive)	113	-0.589 (inactive)	4.8e-07 (inactive)	0.0078 (inactive)	-3.54% (inactive)	9.82% (inactive)
CCOc1ccc(C(C)=O)cc1COc1ccc(-n2cnnn2)cc1	407	-8.7% (inactive)	18.3% (inactive)	80.8	25.1% (inactive)	132	-0.617 (inactive)	-6.6e-05 (inactive)	0.00398 (inactive)	1.13% (inactive)	-2.41% (inactive)
COC(=O)c1cccc(NC(=O)CSc2nnc(COc3ccccc3)n2C)c1	671	-5.4% (inactive)	-2.2% (inactive)	101	-88% (inactive)	135	-0.436 (inactive)	-4.3e-05 (inactive)	0.00598 (inactive)	11.9% (inactive)	14% (inactive)
COCCCNC(=O)CSc1ccc(Cl)cc1	378	-1.8% (inactive)	-3.3% (inactive)	93.9	10.2% (inactive)	80	-0.377 (inactive)	-5e-05 (inactive)	0.00511 (inactive)	1.1% (inactive)	10.8% (inactive)

— PubChem BioAssay
